Test results reported in publication PMC11006913.

Each sequence was assayed against PITX2 (Homo sapiens, UniProt Q99697 72-157) (assay: PBM; 200 nM protein, PBS). Conditions: dsDNA, one strand shown.

Sequence | binding signal
ACAGGGTG | 7.94 upbm affinity estimate (log intensity, higher = more binding, comparable within an allelic series)
GGTTTATA | 10.5 upbm affinity estimate (log intensity, higher = more binding, comparable within an allelic series)
GATGATAA | 9.84 upbm affinity estimate (log intensity, higher = more binding, comparable within an allelic series)
GCTTAGAA | 10.2 upbm affinity estimate (log intensity, higher = more binding, comparable within an allelic series)
TGGCTTAA | 12.3 upbm affinity estimate (log intensity, higher = more binding, comparable within an allelic series)
CCTCAACG | 7.97 upbm affinity estimate (log intensity, higher = more binding, comparable within an allelic series)
CGGATTTA | 12.3 upbm affinity estimate (log intensity, higher = more binding, comparable within an allelic series)
AAGCTAGG | 9.89 upbm affinity estimate (log intensity, higher = more binding, comparable within an allelic series)
ATAAATCC | 12.3 upbm affinity estimate (log intensity, higher = more binding, comparable within an allelic series)
GATAAGCC | 12.3 upbm affinity estimate (log intensity, higher = more binding, comparable within an allelic series)
CACCGGGC | 7.98 upbm affinity estimate (log intensity, higher = more binding, comparable within an allelic series)
GGATCCTA | 9.17 upbm affinity estimate (log intensity, higher = more binding, comparable within an allelic series)
CGAGATTA | 12.3 upbm affinity estimate (log intensity, higher = more binding, comparable within an allelic series)
TAGATTAA | 12.4 upbm affinity estimate (log intensity, higher = more binding, comparable within an allelic series)
ACTTAATC | 12.3 upbm affinity estimate (log intensity, higher = more binding, comparable within an allelic series)
GGCATTAC | 10.5 upbm affinity estimate (log intensity, higher = more binding, comparable within an allelic series)
ACGGTGCC | 7.94 upbm affinity estimate (log intensity, higher = more binding, comparable within an allelic series)
CTAAGCCC | 12.3 upbm affinity estimate (log intensity, higher = more binding, comparable within an allelic series)
AGGAGGCC | 8.05 upbm affinity estimate (log intensity, higher = more binding, comparable within an allelic series)
CATCGACC | 8.07 upbm affinity estimate (log intensity, higher = more binding, comparable within an allelic series)

The sequences below were run against HOXD13 (Homo sapiens, UniProt P35453 263-343) (assay: PBM; 200 nM protein, PBS). Conditions: dsDNA, one strand shown.
HOXD13, sequence (P35453 263-343): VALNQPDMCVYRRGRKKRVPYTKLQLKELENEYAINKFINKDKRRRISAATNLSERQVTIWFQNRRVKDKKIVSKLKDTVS

Sequence | binding signal
ATCATTCA | 10.6 upbm affinity estimate (log intensity, higher = more binding, comparable within an allelic series)
GTTAAAGA | 10.8 upbm affinity estimate (log intensity, higher = more binding, comparable within an allelic series)
GACGTTTA | 10.7 upbm affinity estimate (log intensity, higher = more binding, comparable within an allelic series)
TAACTAAA | 10.7 upbm affinity estimate (log intensity, higher = more binding, comparable within an allelic series)
ATCAATAC | 10.5 upbm affinity estimate (log intensity, higher = more binding, comparable within an allelic series)
TATTTAGA | 10.6 upbm affinity estimate (log intensity, higher = more binding, comparable within an allelic series)
CGATTTAA | 10.9 upbm affinity estimate (log intensity, higher = more binding, comparable within an allelic series)
AATAATGC | 10.8 upbm affinity estimate (log intensity, higher = more binding, comparable within an allelic series)
ACACAATA | 10.6 upbm affinity estimate (log intensity, higher = more binding, comparable within an allelic series)
AAGTTGTA | 10.7 upbm affinity estimate (log intensity, higher = more binding, comparable within an allelic series)
AGAGTTAA | 10.7 upbm affinity estimate (log intensity, higher = more binding, comparable within an allelic series)
TATTGCGA | 10.6 upbm affinity estimate (log intensity, higher = more binding, comparable within an allelic series)
ACGATATA | 10.9 upbm affinity estimate (log intensity, higher = more binding, comparable within an allelic series)
TATATGCA | 10.8 upbm affinity estimate (log intensity, higher = more binding, comparable within an allelic series)
AATGAGTA | 10.8 upbm affinity estimate (log intensity, higher = more binding, comparable within an allelic series)
TATATCAA | 10.8 upbm affinity estimate (log intensity, higher = more binding, comparable within an allelic series)
AGACTATA | 10.7 upbm affinity estimate (log intensity, higher = more binding, comparable within an allelic series)
